Reference: PubChem BioAssay (NCATS)
Inconclusive results are not listed. Activity calls are given as the source filed them. Unless noted, the call rests on the fitted dose curve.

Experiments:
[1] = Validation screen for inhibitors of Lassa infection (AID 463096); further: potency means the concentration at half of the fitted maximal effect
[2] = Inducers of the Endoplasmic Reticulum Stress Response (ERSR) in human glioma: Validation (AID 504836; active means well fitted curve in the direction sought with a large enough effect; an effect the other way counts as inactive or inconclusive; further: 0% is about no effect)
Procedure, shortened: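 ERSR induction read as luciferase luminescence (Bright-Glo, 10 min at room temperature) in stably transfected human U87-MG glioma cells exposed to compounds for 16 h, using GRP78 as sensor.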

[3] = qHTS for Inhibitors of the Functional Ribonucleoprotein Complex (vRNP) of Lassa (LASV) Arenavirus: LASV Primary Screen - GLuc reporter signal (AID 1347082; calls by dose curve; tested in HEK293 reporter line; further: series mostly up to about 57 µM; on the % scale 0 is the no-effect control and ±100 the full control effect; nearly all actives have a fitted effect of over 60% in size)
[4] = qHTS for Inhibitors of the Functional Ribonucleoprotein Complex (vRNP) of Lassa (LASV) Arenavirus: Viability assay - alamar blue signal for LASV Primary Screen (AID 1347083; calls by dose curve; tested in HEK293 reporter line; further: series mostly up to about 57 µM; on the % scale 0 is the no-effect control and ±100 the full control effect; nearly all actives have a fitted effect of over 80% in size)
[5] = qHTS for Inhibitors of the Functional Ribonucleoprotein Complex (vRNP) of Lymphocytic Choriomeningitis Arenaviruses (LCMV): Viability assay - alamar blue signal for LCMV Primary Screen (AID 1347085; calls by dose curve; tested in HEK293 reporter line; further: series mostly up to about 57 µM; on the % scale 0 is the no-effect control and ±100 the full control effect; nearly all actives have a fitted effect of over 80% in size)
[6] = target: Nucleoprotein (Lymphocytic choriomeningitis virus (strain Armstrong)) (UniProt P09992); experiment: qHTS for Inhibitors of the Functional Ribonucleoprotein Complex (vRNP) of Lymphocytic Choriomeningitis Arenaviruses (LCMV): LCMV Primary Screen - GLuc reporter signal (AID 1347086); further: series mostly up to about 57 µM; on the % scale 0 is the no-effect control and ±100 the full control effect; nearly all actives have a fitted effect of over 70% in size
[7] = target: Cytochrome P450 3A4 (Homo sapiens) (UniProt P08684); experiment: qHTS Assay for Inhibitors and Substrates of Cytochrome P450 3A4 (AID 884; active means well fitted curve in the direction sought with a large enough effect; an effect the other way counts as inactive or inconclusive; further: series mostly up to about 57 µM; on the % scale 0 is the no-effect control and ±100 the full control effect; nearly all actives have a fitted effect of over 50% in size)
Procedure, shortened: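 Luminescent readout of luciferin produced by CYP3A4 (20 nM) dealkylation of Luciferin-PPXE, 25 uM (its KM). NADPH-driven reaction ran 60 min at RT after 10 min compound preincubation; data scaled to 57 uM ketoconazole as 100% inhibition.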

[8] = target: Cytochrome P450 3A4 (Homo sapiens) (UniProt P08684); experiment: qHTS Assay for Activators of Cytochrome P450 3A4 (AID 885; active means well fitted curve in the direction sought with a large enough effect; an effect the other way counts as inactive or inconclusive; further: nearly all actives have a fitted effect of over 65% in size)
Procedure, shortened: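 CYP3A4 activity: Luciferin-PPXE O-dealkylation, 25uM substrate, 200mM KPO4, RT throughout. Read-out is luciferase luminescence; higher values reflect activation.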

[9] = target: Ubiquitin carboxyl-terminal hydrolase 1 (Homo sapiens) (UniProt O94782); experiment: Inhibitors of USP1/UAF1: Pilot qHTS (AID 504865; active means well fitted curve in the direction sought with a large enough effect; an effect the other way counts as inactive or inconclusive;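 further: rhodamine fluorescence freed from ubiquitin-rhodamine substrate followed over time; top concentration of the series differs between compounds; on the % scale 0 is the no-effect control and ±100 the full control effect; nearly all actives have a fitted effect of over 35% in size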)
Procedure, shortened: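 USP1/UAF1 complex (1nM) preincubated with compound 15 min at room temperature, then Ub-Rho substrate (150nM final) added. Fluorescence read kinetically at 480/540 nm, 6 reads every 60 seconds. Buffer: 50mM HEPES pH 7.8, 0.5mM EDTA, 0.1 mg/ml BSA, 1mM TCEP, 0.01% Tween-20.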

[10] = target: Voltage-gated inwardly rectifying potassium channel KCNH2 (Homo sapiens) (UniProt Q12809); experiment: qHTS Assay for Small Molecule Inhibitors of the Human hERG Channel Activity (AID 588834; active means well fitted curve in the direction sought with a large enough effect; an effect the other way counts as inactive or inconclusive;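 further: lower thallium flux fluorescence means stronger hERG block; nearly all actives have a fitted effect of over 50% in size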; further: potency means the concentration at half of the fitted maximal effect)
Procedure, shortened: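 In hERG-transduced U2OS cells, dye-loaded for 1 hr at room temperature in dark, test compounds incubated 10 min at 37 °C before thallium stimulation. AC50 values derived by Hill modelling of concentration-response.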

[11] = target: Nuclear receptor ROR-gamma (Homo sapiens) (UniProt P51449); experiment: qHTS assay for small molecule antagonists of the retinoid-related orphan receptor gamma (ROR-gamma) signaling pathway (AID 651802; active means well fitted curve in the direction sought with a large enough effect; an effect the other way counts as inactive or inconclusive;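 further: CHO cells with doxycycline-induced ROR-gamma expression; series mostly up to about 92 µM; on the % scale 0 is the no-effect control and ±100 the full control effect; nearly all actives have a fitted effect of over 60% in size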)
Procedure, shortened: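 Steps: cells dispensed; compound or DMSO transferred by pin tool; doxycycline added to induce the ROR response element-driven luciferase; plates held 16hr at 37C; ONE-Glo added and luminescence measured.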

[12] = target: Arylsulfatase A (Homo sapiens) (UniProt P15289); experiment: qHTS screen for enhancers of Arylsulfatase A (ASA1): LOPAC Validation Assay (AID 720538; active means well fitted curve in the direction sought with a large enough effect; an effect the other way counts as inactive or inconclusive; further: 0% is about no effect)
Procedure, shortened: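 SV40-transformed skin fibroblasts from an MLD patient (ASA-I179S) were treated with compounds for 48h at 37 degree C, then lysed with 0.5mM pNCS final substrate for 14h at room temperature; NaOH stop, fluorescence read (Ex=525 nm; Em=598 nm).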

[13] = qHTS Assay for Identifying Gametocytocidal Compounds (AID 743244; active means well fitted curve in the direction sought with a large enough effect; an effect the other way counts as inactive or inconclusive;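 further: on the % scale 0 is the no-effect control and ±100 the full control effect; actives lower the fluorescent signal which means gametocytes are killed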); details: P. falciparum 3D7 stage III-V gametocytes, alamarBlue, 72 h; max response: active compounds read low
Procedure, shortened: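 A resazurin-based viability read-out was applied to mature P. falciparum gametocytes: 72 h compound treatment, then 24 h dye incubation, with falling fluorescence signalling gametocytocidal effect.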

[14] = target: Alpha-galactosidase (Coffea arabica) (UniProt Q42656); experiment: Counterscreen for Glucocerebrosidase Inhibitors: qHTS Assay for Coffee Bean alpha-Galactosidase at pH 4.5 (AID 957; active means well fitted curve in the direction sought with a large enough effect; an effect the other way counts as inactive or inconclusive;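 further: series mostly up to about 77 µM; plate controls were enzyme alone for no effect and no enzyme for full effect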)
Procedure, shortened: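 Enzyme is added first (2 nM final), then compounds titrated from 0.7 nM to 77 uM, then 80 uM 4-methylumbelliferyl alpha-D-galactopyranoside; after 20 min at room temperature a pH 10 NaOH/glycine stop precedes fluorescence reading at 365/440 nm.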

[15] = target: Alpha-galactosidase (Coffea arabica) (UniProt Q42656); experiment: Counterscreen for Glucocerebrosidase Inhibitors: qHTS Assay for Coffee Bean alpha-Galactosidase at pH 5.9 (AID 998; active means well fitted curve in the direction sought with a large enough effect; an effect the other way counts as inactive or inconclusive;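 further: plate controls were uninhibited enzyme for no effect and no-enzyme basal signal for full effect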)
Procedure, shortened: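 Fluorogenic 4-MU substrate hydrolysis, 80 uM substrate and 2 nM coffee bean alpha-galactosidase, pH 5.9 citrate buffer, 20 min at room temperature, then NaOH/glycine stop. Titration 0.7 nM–77 uM, normalized to no-enzyme and enzyme controls, AC50 via Hill equation.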

Chain of Nucleoprotein (Lymphocytic choriomeningitis virus (strain Armstrong)) (P09992 whole entry, looked up): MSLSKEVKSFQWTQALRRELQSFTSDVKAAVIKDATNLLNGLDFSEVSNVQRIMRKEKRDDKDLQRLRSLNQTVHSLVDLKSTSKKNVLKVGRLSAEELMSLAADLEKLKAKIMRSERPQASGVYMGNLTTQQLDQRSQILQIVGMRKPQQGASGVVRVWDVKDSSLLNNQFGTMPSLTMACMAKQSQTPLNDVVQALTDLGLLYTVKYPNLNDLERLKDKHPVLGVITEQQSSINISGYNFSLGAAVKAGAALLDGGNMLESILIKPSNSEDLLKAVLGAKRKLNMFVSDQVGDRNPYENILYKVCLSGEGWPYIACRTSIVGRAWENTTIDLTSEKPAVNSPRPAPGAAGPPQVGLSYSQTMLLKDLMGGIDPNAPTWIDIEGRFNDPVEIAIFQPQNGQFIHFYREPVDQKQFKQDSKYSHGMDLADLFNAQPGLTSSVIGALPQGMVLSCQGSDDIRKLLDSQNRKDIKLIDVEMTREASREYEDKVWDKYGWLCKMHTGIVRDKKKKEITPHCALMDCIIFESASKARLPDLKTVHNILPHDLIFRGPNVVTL
Chain of Alpha-galactosidase (Coffea arabica) (Q42656 whole entry, looked up): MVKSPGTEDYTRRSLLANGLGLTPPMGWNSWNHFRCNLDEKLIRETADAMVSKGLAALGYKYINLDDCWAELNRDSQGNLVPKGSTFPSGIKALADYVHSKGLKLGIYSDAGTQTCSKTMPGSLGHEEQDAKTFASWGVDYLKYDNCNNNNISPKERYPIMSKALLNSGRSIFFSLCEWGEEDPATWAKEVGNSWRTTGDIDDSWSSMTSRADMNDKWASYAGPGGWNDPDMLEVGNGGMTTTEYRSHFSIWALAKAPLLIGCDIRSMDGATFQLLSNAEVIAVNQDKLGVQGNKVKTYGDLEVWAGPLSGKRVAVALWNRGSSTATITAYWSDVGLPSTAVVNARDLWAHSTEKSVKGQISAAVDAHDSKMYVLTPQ
Chain of Cytochrome P450 3A4 (Homo sapiens) (P08684 whole entry, looked up): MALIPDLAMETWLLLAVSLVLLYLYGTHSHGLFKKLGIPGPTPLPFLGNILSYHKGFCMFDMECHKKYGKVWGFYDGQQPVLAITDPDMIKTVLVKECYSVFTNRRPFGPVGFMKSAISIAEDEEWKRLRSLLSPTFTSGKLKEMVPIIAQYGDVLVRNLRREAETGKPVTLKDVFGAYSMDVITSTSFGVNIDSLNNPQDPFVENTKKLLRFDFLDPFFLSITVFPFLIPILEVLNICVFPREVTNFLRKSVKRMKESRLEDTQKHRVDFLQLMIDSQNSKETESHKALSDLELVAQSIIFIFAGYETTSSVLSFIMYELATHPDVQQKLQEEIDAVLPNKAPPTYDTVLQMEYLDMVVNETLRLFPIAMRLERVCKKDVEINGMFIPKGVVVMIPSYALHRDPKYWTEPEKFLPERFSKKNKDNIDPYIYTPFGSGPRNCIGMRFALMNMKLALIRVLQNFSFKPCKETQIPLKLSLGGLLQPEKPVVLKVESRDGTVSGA
Chain of Voltage-gated inwardly rectifying potassium channel KCNH2 (Homo sapiens) (Q12809 whole entry, looked up): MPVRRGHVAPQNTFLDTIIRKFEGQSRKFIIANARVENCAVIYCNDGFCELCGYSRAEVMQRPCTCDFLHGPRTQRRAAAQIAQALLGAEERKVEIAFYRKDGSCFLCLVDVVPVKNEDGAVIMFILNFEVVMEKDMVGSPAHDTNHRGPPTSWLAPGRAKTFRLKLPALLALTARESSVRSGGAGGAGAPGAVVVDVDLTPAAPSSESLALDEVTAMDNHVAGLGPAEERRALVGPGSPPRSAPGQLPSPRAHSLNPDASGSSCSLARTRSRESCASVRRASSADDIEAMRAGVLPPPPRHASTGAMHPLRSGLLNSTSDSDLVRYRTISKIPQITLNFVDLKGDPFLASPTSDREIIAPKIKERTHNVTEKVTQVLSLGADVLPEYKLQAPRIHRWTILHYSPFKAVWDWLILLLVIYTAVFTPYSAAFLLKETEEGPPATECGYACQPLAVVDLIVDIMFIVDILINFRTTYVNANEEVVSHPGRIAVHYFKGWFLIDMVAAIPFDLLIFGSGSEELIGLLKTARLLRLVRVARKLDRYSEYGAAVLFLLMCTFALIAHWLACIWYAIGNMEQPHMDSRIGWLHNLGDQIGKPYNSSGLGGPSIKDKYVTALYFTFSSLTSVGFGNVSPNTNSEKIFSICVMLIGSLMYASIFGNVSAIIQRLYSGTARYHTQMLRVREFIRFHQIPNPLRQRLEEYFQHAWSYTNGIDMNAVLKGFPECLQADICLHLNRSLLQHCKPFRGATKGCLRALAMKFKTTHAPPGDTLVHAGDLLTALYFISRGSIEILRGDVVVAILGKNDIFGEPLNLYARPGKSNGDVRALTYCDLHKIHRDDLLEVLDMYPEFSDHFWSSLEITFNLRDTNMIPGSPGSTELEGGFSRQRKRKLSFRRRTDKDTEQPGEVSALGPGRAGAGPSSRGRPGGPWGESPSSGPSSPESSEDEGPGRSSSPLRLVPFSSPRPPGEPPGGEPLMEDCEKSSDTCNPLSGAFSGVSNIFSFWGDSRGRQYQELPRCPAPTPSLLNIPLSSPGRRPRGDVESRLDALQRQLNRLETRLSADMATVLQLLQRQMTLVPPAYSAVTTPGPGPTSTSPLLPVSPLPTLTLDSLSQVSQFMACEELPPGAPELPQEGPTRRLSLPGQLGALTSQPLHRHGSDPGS
Chain of Arylsulfatase A (Homo sapiens) (P15289 whole entry, looked up): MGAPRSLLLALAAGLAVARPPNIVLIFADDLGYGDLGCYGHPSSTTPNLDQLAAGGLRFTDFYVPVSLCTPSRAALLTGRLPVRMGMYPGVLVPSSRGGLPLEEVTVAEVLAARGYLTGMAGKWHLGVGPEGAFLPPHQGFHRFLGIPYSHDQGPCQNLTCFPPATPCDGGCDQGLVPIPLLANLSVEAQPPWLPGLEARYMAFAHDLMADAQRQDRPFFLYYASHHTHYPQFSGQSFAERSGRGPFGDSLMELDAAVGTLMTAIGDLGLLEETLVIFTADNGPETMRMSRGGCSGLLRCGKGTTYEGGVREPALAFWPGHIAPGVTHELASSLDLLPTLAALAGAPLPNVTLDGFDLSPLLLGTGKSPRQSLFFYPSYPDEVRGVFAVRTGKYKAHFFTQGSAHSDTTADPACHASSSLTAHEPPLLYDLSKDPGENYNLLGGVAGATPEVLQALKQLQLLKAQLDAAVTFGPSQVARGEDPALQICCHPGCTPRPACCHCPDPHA
Chain of Nuclear receptor ROR-gamma (Homo sapiens) (P51449 whole entry, looked up): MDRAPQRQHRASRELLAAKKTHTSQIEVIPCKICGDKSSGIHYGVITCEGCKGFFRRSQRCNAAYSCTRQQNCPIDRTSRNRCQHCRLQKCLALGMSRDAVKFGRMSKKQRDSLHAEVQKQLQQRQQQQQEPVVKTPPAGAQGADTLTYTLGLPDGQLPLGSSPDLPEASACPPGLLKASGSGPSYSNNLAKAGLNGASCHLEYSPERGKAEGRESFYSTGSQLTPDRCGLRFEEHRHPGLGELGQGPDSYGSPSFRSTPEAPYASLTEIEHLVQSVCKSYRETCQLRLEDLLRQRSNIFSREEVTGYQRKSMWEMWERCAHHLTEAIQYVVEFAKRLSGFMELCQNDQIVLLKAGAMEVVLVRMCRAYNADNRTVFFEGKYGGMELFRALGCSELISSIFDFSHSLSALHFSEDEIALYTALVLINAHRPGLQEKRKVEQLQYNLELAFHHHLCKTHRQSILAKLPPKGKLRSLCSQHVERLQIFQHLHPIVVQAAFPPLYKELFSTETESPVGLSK
Chain of Ubiquitin carboxyl-terminal hydrolase 1 (Homo sapiens) (O94782 whole entry, looked up): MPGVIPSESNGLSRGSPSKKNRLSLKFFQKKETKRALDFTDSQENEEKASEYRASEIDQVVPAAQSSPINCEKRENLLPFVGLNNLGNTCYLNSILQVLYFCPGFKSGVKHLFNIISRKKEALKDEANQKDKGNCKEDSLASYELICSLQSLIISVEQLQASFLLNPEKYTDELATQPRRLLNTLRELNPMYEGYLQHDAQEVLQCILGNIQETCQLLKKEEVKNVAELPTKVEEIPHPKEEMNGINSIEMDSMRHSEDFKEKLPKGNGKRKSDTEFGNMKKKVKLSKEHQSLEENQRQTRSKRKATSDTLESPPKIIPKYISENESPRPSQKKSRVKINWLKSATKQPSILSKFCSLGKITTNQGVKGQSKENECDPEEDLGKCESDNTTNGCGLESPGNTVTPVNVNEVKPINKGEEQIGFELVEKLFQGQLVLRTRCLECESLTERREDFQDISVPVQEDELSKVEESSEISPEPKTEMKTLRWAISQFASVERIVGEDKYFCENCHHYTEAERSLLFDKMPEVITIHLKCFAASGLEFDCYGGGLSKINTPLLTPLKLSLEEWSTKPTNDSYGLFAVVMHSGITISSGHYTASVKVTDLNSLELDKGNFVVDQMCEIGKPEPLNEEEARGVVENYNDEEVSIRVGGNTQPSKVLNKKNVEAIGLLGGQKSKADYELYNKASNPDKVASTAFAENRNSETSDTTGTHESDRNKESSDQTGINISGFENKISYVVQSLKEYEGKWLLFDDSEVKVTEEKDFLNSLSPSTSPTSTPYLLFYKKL

Cc1ccccc1CNc1ncnc2c1ncn2C1OC(CO)C(O)C1O (centres undefined)
inactive: Potency [1] | outcome [2] | Potency [3] | Potency [4] | Potency [5] | Potency [6]

Oc1ccc(C2CNCc3sccc32)cc1O (centres undefined)
inactive: Potency [1] | outcome [2] | Potency [3] | Potency [4] | Potency [5] | Potency [6]

COc1cc(C(O)CO)ccc1OS(=O)(=O)O (centres undefined)
inactive: Potency [1] | outcome [2] | Potency [3] | Potency [4] | Potency [5] | Potency [6]

CCCCCCCCCCCCCCC[C@H](O)[C@H](N)CO
inactive: Potency [1] | outcome [2] | Potency [3] | Potency [4] | Potency [5] | Potency [6]

CC(C)(C)NCC(O)COc1cccc2[nH]c(=O)[nH]c12 (centres undefined)
inactive: Potency [1] | outcome [2] | Potency [3] | Potency [4] | Potency [5] | Potency [6]

CCCCCCCCCCCCCCCC(=O)NCC(COP(=O)([O-])OCC[N+](C)(C)C)OCC (centres undefined)
active: Potency [1] 11.2 µM
inactive: outcome [2] | Potency [3] | Potency [4] | Potency [5] | Potency [6]

CC1(C)CCC(NC(=O)[C@@H](N)CCC(=O)O)CC1
inactive: Potency [1] | outcome [2] | Potency [3] | Potency [4] | Potency [5] | Potency [6]

CCCC[C@@]1(C2CCCC2)Cc2cc(OCC(=O)O)c(Cl)c(Cl)c2C1=O
inactive: Potency [1] | outcome [2] | Potency [3] | Potency [4] | Potency [5] | Potency [6]

CC(=O)/C(C)=N/O
inactive: Potency [1] | outcome [2] | Potency [3] | Potency [4] | Potency [5] | Potency [6]

O=C(O)C1CCCNC1 (centres undefined)
inactive: Potency [1] | outcome [2] | Potency [3] | Potency [4] | Potency [5] | Potency [6]

NC(N)=N[C@@H](CCC(=O)O)C(=O)O
inactive: Potency [1] | outcome [2] | Potency [3] | Potency [4] | Potency [5] | Potency [6]

CCCCCCCCCC(=O)NC(CN1CCOCC1)[C@H](O)c1ccccc1 (some centres undefined)
inactive: Potency [1] | outcome [2] | Potency [3] | Potency [4] | Potency [5] | Potency [6]

C=CCN1CCc2cc(O)c(O)cc2C(c2ccccc2)C1 (centres undefined)
inactive: Potency [1] | outcome [2] | Potency [3] | Potency [4] | Potency [5] | Potency [6]

CC(N)(C(=O)O)c1ccc(C(=O)O)cc1 (centres undefined)
inactive: Potency [1] | outcome [2] | Potency [3] | Potency [4] | Potency [5] | Potency [6]

COc1cccc(OC)c1OCCNCC1CSc2ccccc2O1 (centres undefined)
inactive: Potency [1] | outcome [2] | Potency [3] | Potency [4] | Potency [5] | Potency [6]

O=C(O)[C@H]1NCCC[C@H]1C(=O)O
inactive: Potency [1] | outcome [2] | Potency [3] | Potency [4] | Potency [5] | Potency [6]

OC(CN1CCN(c2cccc(Cl)c2)CC1)C(c1ccccc1)c1ccccc1 (centres undefined)
inactive: Potency [1] | outcome [2] | Potency [3] | Potency [4] | Potency [5] | Potency [6]

O=C(O)C1CN(CCCP(=O)(O)O)CCN1 (centres undefined)
inactive: Potency [1] | outcome [2] | Potency [3] | Potency [4] | Potency [5] | Potency [6]

Cn1c(=O)c2[nH]c(-c3ccccc3)nc2n(C)c1=O
inactive: Potency [1] | outcome [2] | Potency [3] | Potency [4] | Potency [5] | Potency [6]

CCOC(=O)C12CC1/C(=N/O)c1ccccc1O2 (centres undefined)
inactive: Potency [1] | outcome [2] | Potency [3] | Potency [4] | Potency [5] | Potency [6]

COC(=O)[C@H]1[C@H]2C[C@H]3c4[nH]c5ccccc5c4CCN3C[C@H]2CC[C@@H]1O
inactive: Potency [1] | outcome [2] | Potency [3] | Potency [4] | Potency [5] | Potency [6]

CN1C2CCC1CC(OC(c1ccccc1)c1ccccc1)C2 (centres undefined)
active: Potency [1] 10 µM
inactive: outcome [2] | Potency [3] | Potency [4] | Potency [5] | Potency [6]

N[C@@H](Cc1ccc(F)cc1)C(=O)O
inactive: Potency [1] | outcome [2] | Potency [3] | Potency [4] | Potency [5] | Potency [6]

C=CC1(C)CC(=O)C2(O)C(C)(O1)C(OC(C)=O)C(O)C1C(C)(C)CCC(O)C12C (centres undefined)
inactive: Potency [1] | outcome [2] | Potency [3] | Potency [4] | Potency [5] | Potency [6]

CC(=O)N[C@@H](Cc1c[nH]c2ccccc12)C(=O)OCc1cc(C(F)(F)F)cc(C(F)(F)F)c1
inactive: Potency [1] | outcome [2] | Potency [3] | Potency [4] | Potency [5] | Potency [6]

CC(C)C[C@H](NC(=O)[C@H](O)[C@H](N)Cc1ccccc1)C(=O)O
inactive: Potency [1] | outcome [2] | Potency [3] | Potency [4] | Potency [5] | Potency [6]

O=C(O)CCCC[C@@H]1CCSS1
inactive: Potency [1] | outcome [2] | Potency [3] | Potency [4] | Potency [5] | Potency [6]

CN(C)CCC(c1ccc(Cl)cc1)c1ccccn1 (centres undefined)
inactive: Potency [1] | outcome [2] | Potency [3] | Potency [4] | Potency [5] | Potency [6]

NC(=O)CC[C@H](N)C(=O)O
inactive: Potency [1] | outcome [2] | Potency [3] | Potency [4] | Potency [5] | Potency [6]

Oc1cc2c(cc1O)C(c1ccccc1)CNCC2 (centres undefined)
inactive: Potency [1] | outcome [2] | Potency [3] | Potency [4] | Potency [5] | Potency [6]

O=C(O)/C=C/c1cnc[nH]1
inactive: Potency [1] | outcome [2] | Potency [3] | Potency [4] | Potency [5] | Potency [6]

CC(C)C[C@H](NC(=O)C1OC1C(=O)O)C(=O)NCCCCN=C(N)N (some centres undefined)
inactive: Potency [1] | outcome [2] | Potency [3] | Potency [4] | Potency [5] | Potency [6]

OC[C@H]1O[C@@H](n2cnc3cncnc32)[C@H](O)[C@@H]1O
inactive: Potency [7]

CC1(C)CCC2=C(O1)c1ccccc1C(=O)C2=O
inactive: Potency [8]

NC(CCCP(=O)(O)O)C(=O)O (centres undefined)
inactive: Potency [9]

N=C(N)c1ccccc1
inactive: Potency [10]

C[C@@H](NCCc1ccc(O)cc1)[C@@H](O)c1ccc(O)cc1
active: Potency [10] 7.94 µM

CN1CCC[C@H]1c1cccnc1
inactive: Potency [11] | Potency [12] | max response [13] 8.91%

CC(=O)[C@H]1CCC2C3CC=C4C[C@@H](OS(=O)(=O)O)CC[C@]4(C)C3CC[C@@]21C (some centres undefined)
inactive: Potency [12]

C/C(=C\c1ccc(C(=O)O)cc1)c1ccc2c(c1)C(C)(C)CCC2(C)C
inactive: outcome [14] | outcome [15] | Potency [1] | outcome [2] | Potency [3] | Potency [4] | Potency [5] | Potency [6]
